Outcome and AC50 data for two compounds are collected here from PubChem BioAssay (EPA / NIEHS).

A short description of assay [1]: TOX21_PR_BLA_Followup_Agonist_viability: Viability Assessment in the Tox21 HEK293 Progesterone Receptor (PR) Agonism Beta-lactamase Follow-Up Assay (AID 2283935).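 Further: signal loss means lower viability so actives are cytotoxic.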 An outline of the steps: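 Viability is read as CellTiter-Glo luminescence, where loss of signal indicates cytotoxicity. The cells are PR-UAS-bla HEK293T given compounds for 16 hr at 37C and 5% CO2, in the same wells used for the bla readout.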

The target in a further assay is PGR (gene 5241) (UniProt P06401). Nature of the assay: TOX21_PR_LUC_Followup_Antagonist: Tox21 HEK293 Progesterone Receptor (PR) Antagonism Luciferase Follow-Up Assay (AID 2283938).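 Further: curve fitted upward as signal gain over DMSO baseline despite antagonist label.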 An outline of the steps: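 HEK293-PR-A-luc cells, 3,000/well, preincubated 5 h at 37C before compound addition in DMSO; 16 h compound exposure at 37C. ONE-Glo luciferase luminescence read after 30 min at room temperature, fitted relative to DMSO baseline.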
Chain of PGR (gene 5241) (P06401 whole entry, looked up): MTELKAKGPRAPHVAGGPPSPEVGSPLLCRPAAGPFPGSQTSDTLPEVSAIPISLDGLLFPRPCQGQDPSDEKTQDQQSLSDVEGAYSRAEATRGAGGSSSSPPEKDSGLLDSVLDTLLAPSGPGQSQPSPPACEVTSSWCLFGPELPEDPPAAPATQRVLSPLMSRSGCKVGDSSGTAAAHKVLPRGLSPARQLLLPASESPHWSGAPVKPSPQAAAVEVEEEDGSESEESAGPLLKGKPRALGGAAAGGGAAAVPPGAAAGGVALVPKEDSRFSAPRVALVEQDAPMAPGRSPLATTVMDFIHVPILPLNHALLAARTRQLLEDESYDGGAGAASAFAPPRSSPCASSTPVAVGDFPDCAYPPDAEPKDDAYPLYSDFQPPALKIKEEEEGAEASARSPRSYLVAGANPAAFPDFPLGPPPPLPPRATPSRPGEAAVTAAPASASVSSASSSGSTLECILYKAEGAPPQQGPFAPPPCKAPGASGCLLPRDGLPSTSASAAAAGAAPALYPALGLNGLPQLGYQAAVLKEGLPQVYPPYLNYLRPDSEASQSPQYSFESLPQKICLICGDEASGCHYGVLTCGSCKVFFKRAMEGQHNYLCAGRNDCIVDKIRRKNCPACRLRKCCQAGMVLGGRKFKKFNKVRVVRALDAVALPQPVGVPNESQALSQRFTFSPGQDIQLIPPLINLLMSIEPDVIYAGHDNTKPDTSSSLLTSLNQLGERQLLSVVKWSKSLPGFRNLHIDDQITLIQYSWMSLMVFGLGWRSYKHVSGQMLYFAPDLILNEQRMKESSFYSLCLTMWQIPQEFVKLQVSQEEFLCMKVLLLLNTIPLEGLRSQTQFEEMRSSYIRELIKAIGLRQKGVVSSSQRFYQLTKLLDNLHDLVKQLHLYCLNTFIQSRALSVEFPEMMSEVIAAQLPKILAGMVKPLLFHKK

A short description of assay [2]: TOX21_PR_LUC_Followup_Antagonist_viability: Viability Assessment in the Tox21 HEK293 Progesterone Receptor (PR) Antagonism Luciferase Follow-Up Assay (AID 2283940). The gist of the method:
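Loss of CellTiter-Glo ATP signal indicates cytotoxicity in HEK293-PR-A-luc cells grown in 10% charcoal-stripped FBS medium, seeded 3,000 per well and incubated 16 h with compound at 37C.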

Assay [3] can be described thus: TOX21_PR_LUC_Followup_Agonist_viability: Viability Assessment in the Tox21 HEK293 Progesterone Receptor (PR) Agonism Luciferase Follow-Up Assay (AID 2283941).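 Further: loss of signal means cytotoxicity so actives lower viability.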 An outline of the steps:
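Seeding: HEK293-PR-A-luc, 3,000 cells/well, 5 h at 37C. Treatment: compound in DMSO, 16 h, 37C. Read: CellTiter-Glo ATP luminescence, signal loss taken as lower viability.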

Assay [4] in a line: TOX21_PR_BLA_Followup_Antagonist_viability: Viability Assessment in the Tox21 HEK293 Progesterone Receptor (PR) Antagonism Beta-lactamase Follow-Up Assay (AID 2283936).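 Further: cells exposed to compound with R5020 agonist for 16 h; hits lower the luminescence signal meaning cytotoxicity.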 The gist of the method:
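PR-UAS-bla HEK293T cells in medium with 2% charcoal-stripped FBS were treated with compounds plus R5020 for 16 hr at 37C. After the beta-lactamase read, CellTiter-Glo was added to the same wells and luminescence read after 30 min at room temperature.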

Molecules are shown by their SMILES. Results filed as inconclusive are left out. Calls of active or inactive are those of the source. How the source made its calls: active means hit-call score of the fitted dose curve at least 0.9, where 1 is the maximum; inconclusive means response in the unintended direction; inactive means score below 0.9.

On to `C[C@]12CC[C@@H]3c4ccc(O)cc4CC[C@H]3[C@@H]1C[C@@H](O)[C@@H]2O`, for which the outcome in assay [1], in assay [2] and in assay [3] was inactive. In the assay with PGR (gene 5241), the half-maximal activity concentration (AC50) is 26 µM (active).
Consider `C[C@]12CC[C@@H]3c4ccc(O)cc4CC[C@H]3[C@@H]1CC[C@@H]2OC(=O)CCC1CCCC1`, for which the call (in assay [1]; in assay [4]; with PGR (gene 5241)) was inactive.
